Screening data: PubChem, Johns Hopkins Ion Channel Center
CHT block – inhibits the human high affinity choline transporter | B-score at 10 µM | Q9GZV3 | AID 488975 | CHT-expressing cells, membrane potential dye, choline response; active compounds read low | hit rate 0.86% among 310,000;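 active = B-score over 3 SD under the library average, and starting fluorescence ratio not unusually high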;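 note: choline stimulus applied at its EC90 after an EC20 pre-addition; B-score computed on integrated fluorescence ratio after choline addition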
CHT PAM – allosteric activators of human choline transporter CHT | CHT-expressing cells, membrane potential dye, choline EC20; active compounds read high; LV-AA mutant CHT in HEK293 cells | B-score at 10 µM | hit rate 0.49% among 310,000 | AID 488977;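 active = initial fluorescence not abnormally high and integrated response B-score, plate-corrected, over 3 SD above library mean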
ANO1 block – blocks the mouse calcium-activated chloride channel TMEM16A; Q8BHY3; AID 588511; hit rate 1.2% among 310,000; normalized B-score (activity score, 25-100; higher = stronger inhibition) at 10 µM; HEK293 TMEM16A/YFP iodide influx fluorescence, ionomycin;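 active = ratio plate-corrected score three or more library SD toward inhibition, starting fluorescence score within five deviations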;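 note: score derived from kinetic fluorescence span divided by baseline fluorescence per well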
TMEM16A act – activates or potentiates the mouse TMEM16A chloride channel; Q8BHY3; HEK293 TMEM16A/YFP-H148Q/I152L, iodide quench fluorescence; active compounds read low; B-score at 10 µM; hit rate 0.3% among 340,000;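 active = fluorescence-ratio B-score plate-corrected deviation score at least 3 library SD below zero, with starting fluorescence score within 5 deviations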;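 note: channel opened by trigger with iodide after compound preincubation; score built on the fluorescence ratio of max minus min over baseline; more negative score means more quench and so TMEM16A activation or potentiation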
* marks the source's active call; other numbers are inactive results; i = inactive; · = no result given. A selection: hits, their analogues and other compounds. The true share with any hit is near 2.4%.

SMILES | CHT block | CHT PAM | ANO1 block | TMEM16A act
CCCc1nc2oc3c(NCc4ccccn4)ncnc3c2c2c1COC(C)(C)C2 | i | i | i | i
CCOc1ccc(-c2cnc(NCc3cccc4ccccc34)n2CCOC)cc1 | i | i | 100* | i
CCOc1cc(C(=O)OCC(=O)NC(C)c2ccccc2)ccc1OCC(=O)N1CCOCC1 (stereo not given) | i | i | i | i
CCOc1ccc(N/C(N)=N/c2nc(CSc3nnnn3-c3ccccc3)cc(=O)[nH]2)cc1 | i | i | i | i
Cc1ccnc(NC(=O)c2ccc(S(=O)(=O)c3ccccc3)cc2)c1 | i | i | i | i
O=c1[nH]c(N2CCN(c3ccccc3)CC2)nc2c1CCCC2 | i | i | i | i
CCN(CC(=O)Nc1c(F)cccc1F)C(=O)CCCc1cccs1 | · | · | · | -39.3*
CSc1ccc(COC(=O)c2cc([N+](=O)[O-])ccc2N2CCOCC2)cc1 | i | 6.35* | i | i
COc1cccc(CNc2cc(CSc3ccc(Cl)cc3)nc(C)n2)c1 | i | i | 100* | i
CCCCCc1c2c(cc(O)c1C(=O)O)OC(=O)c1cc(C(=O)CCCC)c(OC)cc1O2 | · | · | · | i
CSc1ccccc1NC(=O)CN(C)S(=O)(=O)c1ccc(F)cc1 | i | i | i | i
Cn1cc[nH]c1=S | · | · | · | -12.6*
NC(=O)c1cc(S(=O)(=O)NCc2ccc(F)cc2)cs1 | i | i | i | -14*
CC(=O)OC1COC(OC2C(O)C(C)OC(OC3C(OC4CCC5(C)C(CCC6(C)C5CC=C5C7CC(C)(C)CCC7(C(=O)O)CCC56C)C4(C)CO)OCC(O)C3O)C2O)C(O)C1OC(C)=O (stereo not given) | i | i | 100* | ·
Cc1cccc(C)c1OCC(O)CN1CCC(CN2C(=O)c3cccc4cccc(c34)C2=O)CC1 (stereo not given) | -6.3* | i | i | i
CCCCC(CC)C(=O)Oc1ccc(O)c(C(C)(C)C)c1 (stereo not given) | i | i | 25* | i
CC(=O)/C(C#N)=C1\NC(=O)C(Cc2ccc(C)c(C)c2)S1 (stereo not given) | i | i | 25* | i
O=C(NCCN1CCOCC1)c1ccc(Cl)c(S(=O)(=O)N2CCCCCC2)c1 | i | i | i | i
Cc1cc(C)c(C#N)c(SCS(=O)Cc2ccc(Cl)cc2)n1 (stereo not given) | i | i | i | i
NC(=O)C1(N2CCCCC2)CCN(C(=O)Nc2ccccc2C(F)(F)F)CC1 | i | i | 100* | ·
CCC(=C(c1ccc(OC)cc1)c1ccc(OC)cc1)c1cn(CC(O)CN(CCO)CCO)c2ccccc12 (stereo not given) | i | i | i | i
CC(C(=O)Nc1cccnc1)c1ccc([N+](=O)[O-])cc1 (stereo not given) | i | i | i | i
C=CCN1C(=O)C(CC(=O)Nc2ccc(OC)cc2)N(Cc2ccco2)C1=S (stereo not given) | i | i | i | -6.82*
O=C(N/N=C/c1ccccc1OC(F)F)c1cc(-c2ccncc2)nc2ccccc12 | -6* | i | i | i
CSc1nnc(N2C(=O)C(O)=C(C(=O)c3ccco3)C2c2ccccc2F)s1 (stereo not given) | i | i | i | -4.76*
SMILES | CHT block | CHT PAM | ANO1 block | TMEM16A act
Cc1ccc(CNc2ccc3c(c2)ncn3C(C)C)cc1 | i | i | i | -13.4*
Cc1cc2nc(-c3cccnc3SCC(=O)NC(C)C)[nH]c2cc1C | i | i | i | i
N#Cc1ccccc1OCCCN1CCC(Cc2ccccc2)CC1 | -8.98* | i | i | i
CCc1ccc(CNC(=O)C2CCN(S(=O)(=O)N3CCC4(CC3)OCCO4)CC2)cc1 | i | i | i | i
O=C(c1cccc(S(=O)(=O)N2CCN(c3ccc(F)cc3)CC2)c1)N1CCCC(C(F)(F)F)C1 (stereo not given) | i | i | 25* | i
COCCCn1c(=S)[nH]c2ccc(N3CCOCC3)cc2c1=O | i | i | i | i
COc1cc(/C=C2/C(=N)N3C(=NC2=O)SN=C3S(C)(=O)=O)ccc1OC(=O)c1ccco1 | i | i | i | i
C[C@@H](O)[C@H]1C(=O)N2C(C(=O)O)=C(S[C@@H]3CN[C@H](C(=O)N(C)C)C3)[C@H](C)[C@H]12 | i | i | i | ·
O=S(=O)(c1cc(Cl)ccc1Cl)N1CCc2ccccc21 | i | i | i | i
CC1(C(=O)Nc2nc3ccc(S(C)(=O)=O)cc3s2)CC1(Cl)Cl (stereo not given) | i | i | i | i
Cc1ccc(CN/C=C/C(=O)c2ccc(Br)cc2)cc1 | i | i | 100* | i
